An excerpt weighted towards active compounds, which were near 2% of everything screened.
NR1D1 modulator: modulators of Rev-erb alpha DNA binding, primary screen, biochemical, FITC-DNA, fluorescence polarization, uHTS; Nuclear receptor subfamily 1 group D member 1 (Homo sapiens), P20393; Rev-erbα–FITC-DNA binding, 90 min; activity, % at 10 µM; actives 0.79% (n = 370,000); AID 1259318, 2017;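 active = activity above about 14%, limit read from the data; passing the limit was not always enough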
VLA-4 inh: inhibition in human VLA-4 binding assay, primary screen, VLA-4 allosteric modulator project, MLPCN library, flow cytometry, VLA-4 expressing cells; Integrin alpha-4 (Homo sapiens), P13612; ligand binding flow cytometry; inhibition, % (about 7 µM as worked out from the volumes in the protocol); actives 0.2% (n = 330,000); AID 2557, 2010; in the data active = inhibition above about 50%
Exocytosis inh: LAMP-1 surface exposure blockers, TALL-104 cells – cell-based, flow cytometry, MLPCN library, primary screen | TALL-104 LAMP-1 surface exposure; cells stimulated with thapsigargin and PMA | inhibition, % at 10 µM | actives 0.66% (n = 360,000) | AID 651702, 2012;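 active = inhibition above about 55%, limit read from the data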
PG9 Ab binder: binders of HIV-1 gp120 antibody PG9, primary screen, biochemical, TR-FRET; TR-FRET gp120-PG9 antibody binding; actives 0.43% (n = 360,000); inhibition, % at 6.7 µM; AID 624416, 2012; in the data active = inhibition above about 8.5%
ABCB6 inh 2: ABCB6 transporter inhibitors, primary screen, K562-ABCB6 cells, flow cytometry, MLPCN library; actives 0.19% (n = 360,000); AID 602162, 2011; fluorescence ratio to DMSO, % at 10 µM; ATP-binding cassette sub-family B member 6 (Homo sapiens), Q9NP58; K562-ABCB6 porphyrin accumulation, 1 h; active compounds read low;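 active = fluorescence ratio to DMSO below 75%, the collection mean minus 3 SD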;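 note: signal is porphyrin accumulated inside mitochondria; lower ratio means ABCB6 inhibition with less porphyrin fluorescence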
Target sequence (Q9NP58 whole entry, looked up): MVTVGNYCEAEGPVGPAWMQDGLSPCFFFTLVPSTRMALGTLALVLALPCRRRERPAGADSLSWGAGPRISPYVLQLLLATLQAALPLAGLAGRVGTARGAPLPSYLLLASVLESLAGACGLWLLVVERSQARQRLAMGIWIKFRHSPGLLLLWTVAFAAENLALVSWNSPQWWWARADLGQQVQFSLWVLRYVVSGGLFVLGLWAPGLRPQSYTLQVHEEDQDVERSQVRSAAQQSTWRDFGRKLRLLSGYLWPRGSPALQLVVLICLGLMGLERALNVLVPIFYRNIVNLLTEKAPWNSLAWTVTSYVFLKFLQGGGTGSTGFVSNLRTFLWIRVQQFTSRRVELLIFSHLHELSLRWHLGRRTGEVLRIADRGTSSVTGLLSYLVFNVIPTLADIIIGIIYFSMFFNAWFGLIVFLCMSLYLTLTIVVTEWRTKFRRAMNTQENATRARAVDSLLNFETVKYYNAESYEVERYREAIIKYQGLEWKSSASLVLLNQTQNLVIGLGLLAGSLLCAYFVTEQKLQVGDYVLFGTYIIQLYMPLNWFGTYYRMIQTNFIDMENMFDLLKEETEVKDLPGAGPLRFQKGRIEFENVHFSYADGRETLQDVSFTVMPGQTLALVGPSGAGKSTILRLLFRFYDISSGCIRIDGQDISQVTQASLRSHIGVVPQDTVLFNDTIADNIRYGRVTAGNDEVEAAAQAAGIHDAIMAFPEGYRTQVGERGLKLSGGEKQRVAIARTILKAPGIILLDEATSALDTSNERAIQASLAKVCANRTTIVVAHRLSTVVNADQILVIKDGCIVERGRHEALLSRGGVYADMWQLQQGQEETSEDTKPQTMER
Rev-erbA confirm: modulators of Rev-erb alpha DNA binding, confirmation, biochemical, FITC-DNA, fluorescence polarization, single point; activation, % at 25 µM; AID 1259319, 2017; actives 61% (n = 3,000); 90 min; shares compounds with NR1D1 modulator;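 active = activation at or above a set limit, or at least 3 SD above the negative control mean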
RORg counter: modulation of RORgamma DNA binding, dose response, counter-screen for Rev-erb alpha modulator project, biochemical, fluorescence polarization, FITC-DNA. actives 8% (n = 910). purified RORgamma protein-FITC-DNA binding. shares compounds with NR1D1 modulator. IC50, µM;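 active = Compounds whose fitted half-maximal concentration for disrupting protein-DNA binding is below 10 micromolar; the record names Rev-erb in its text, so the target is in doubt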
Numbers stand for hits; . = inactive; / = no result given.

SMILES	NR1D1 modulator	VLA-4 inh	Exocytosis inh	PG9 Ab binder	ABCB6 inh 2	Rev-erbA confirm	others
c1ccc(Cn2nnc3c(N4CCOCC4)ncnc32)cc1	.	.	.	.	.	/
CCn1cc(/C=C/c2cc[n+](C)cc2)c2ccccc21	179	.	.	.	.	160	RORg counter=.
Cc1cc(Cl)nc(-c2ccccc2O)n1	.	.	.	.	.	/
CC(=O)c1c(C)[nH]c(C(=O)Nc2cc(S(=O)(=O)N3CCCCC3)ccc2C)c1C	17	.	.	.	.	.
O=c1[nH]cnc2cc(-c3ccc(Br)cc3)sc12	26	.	.	.	.	.
O=S1(=O)c2c(cccc2N2CCC[C@@H]2CO)OCCCN1C1CC1	.	/	/	/	/	/
CC(=O)O[C@@H]1C=C[C@@H](C#Cc2ccc(C(C)(C)C)cc2)O[C@@H]1COC(=O)NC(C)C	.	/	/	.	/	/
CCCCCC(=O)Nc1ccc2ccccc2c1	.	.	.	.	.	/
CCOC(=O)C1(CCOc2ccccc2)CCN(Cc2ccc(O)c(Cl)c2)CC1	.	.	.	.	.	/
COC(=O)[C@]1(CC(C)C)NC=C(C(=O)c2ccccc2)[C@@H]1c1cccs1	.	/	/	.	/	/
Cc1nn(C)c(C)c1NC(=O)CSc1nc(-c2ccccc2F)nc2c1cnn2-c1ccccc1	41.7	/	.	.	.	62.5	RORg counter=.
O=C(NCCc1ccccc1)C(c1cccs1)N(C(=O)c1csnn1)C1CC1 (configuration not stated)	.	.	.	.	.	/
CC1(C)Cc2c(c(N3CCOCC3)nc3sc4c(NN)ncnc4c23)CS1	28.1	.	.	.	.	33.7	RORg counter=.
NC(=O)c1cc2ccccc2o/c1=N\NC(=O)c1ccccc1O	21.0	.	.	.	.	.
COc1ccc2c(c1)Sc1ccc(Cl)cc1N2	.	/	/	/	/	/
CC(C)c1nc2sc3c(SCC(N)=O)ncnc3c2c2c1CCC2	869.0	.	.	.	.	711.1	RORg counter=.
Cc1cc(/C=C(\C#N)C(=O)Nc2ccccc2)c(C)n1-c1ccc2c(c1)OCO2	.	.	.	.	.	/
Cc1cccc(C(=O)Nc2ccc(N3CCN(c4ccc(C(F)(F)F)cn4)CC3)nc2)c1	65.4	.	.	.	.	.
Cc1ccc(-n2c(N)c(C#N)c(-c3ccc(Cl)cc3)c(C#N)c2=O)cc1	49	.	.	.	.	39	RORg counter=.
Cn1cc(Cl)c(C(=O)Nc2nc3ccc(Cl)cc3s2)n1	83	.	.	.	.	25
Oc1ccc2sc(-c3ccccc3O)c(-c3ccc(OCCN4CCCCC4)cc3)c2c1	.	/	.	.	.	/
CCCc1nc2sc(C(=O)OCC)c(N)c2c2c1COC(C)(C)C2	48	.	.	.	.	25
CCn1c(=O)c(C(=O)NNC(=O)Cc2ccccc2)c(O)c2ccccc21	32.8	.	.	.	.	.
COc1ccc(C(=O)Nc2ccccc2-c2nnn(CC(N)=O)n2)cc1	96	/	.	.	.	81	RORg counter=.
Cc1ccc(NC(=S)NC(=O)c2ccccc2)cc1NC(=S)NC(=O)c1ccccc1	21.2	.	.	.	.	.
SMILES	NR1D1 modulator	VLA-4 inh	Exocytosis inh	PG9 Ab binder	ABCB6 inh 2	Rev-erbA confirm	others
CC(C)n1cc(/C=C/c2cc[n+](C)cc2)c2ccccc21	209	/	.	.	.	203	RORg counter=.
CC(C)CCNC(=O)C1CCN(c2nnc(-n3cccc3)s2)CC1	.	.	.	.	.	/
N#Cc1ccc(Oc2ccc(-c3nc4ccccc4nc3-c3ccccc3)cc2)cc1C#N	23	.	.	.	.	38	RORg counter=.
Cc1cccc(C)c1NC(=O)COC(=O)c1cc(-c2cccnc2)nc2ccccc12	19.2	.	.	.	.	21.2
Cc1ccc(C(=O)n2ccc3ccc(-c4ccc5ccn(Cc6ccc(C#N)cc6)c5c4)cc32)cc1	39.5	/	/	/	/	13.5
CCSC1=C(C#N)C2(CCCCC2)C2=C(CC(C)(C)CC2=O)N1	22	.	.	.	.	.
CCCC(Oc1ccc(Br)cc1)c1nc2c3cc(OC)c(OC)cc3nc(=S)n2[nH]1 (configuration not stated)	47	.	.	.	.	39	RORg counter=.
CCC1C(=NO)C(CC)C(c2ccccc2)NC1c1ccccc1 (configuration not stated)	.	.	.	.	.	/
Nc1c(-c2cccs2)cnc2c(-c3ccc(F)cc3)cnn12	35	.	.	.	.	.
O=C(Cn1[nH]c(=O)c2ccccc2c1=O)OCC(=O)c1ccc(Br)cc1	.	.	.	.	.	/
CCOc1cccc2sc(NC(=O)c3ccc(Br)s3)nc12	30	.	.	.	.	33	RORg counter=.
CCCCNC(=O)C[C@H]1C[C@@]2(C(=O)OC)C(=C[C@H](C3CCCC3)O[C@@H]2C)N(CCC2=CCCCC2)C1=O	.	/	/	/	/	/
CN(CC(=O)Nc1cccc(F)c1)C(=O)CCc1nc2sc3c(c2c(=O)[nH]1)CCCC3	20	.	.	.	.	.
COc1ccc2oc(C(=O)Nc3ccccc3N3CCOCC3)c(C)c2c1	29	.	.	.	.	.
Cc1cc(=O)oc2cc(OC(C)C(=O)Nc3ccc(C(N)=O)cc3)ccc12 (configuration not stated)	.	.	.	.	.	/
Cn1cc(C(=O)NCc2cccs2)c(=O)c2cc(S(=O)(=O)N3CCCC3)ccc21	28.1	.	.	.	.	24.6
CN(C)C1=NC[C@H](Cc2ccccc2)N1CC1CCCCC1	.	.	.	.	.	/
Cc1ccc(S(=O)(=O)N2CCN(C(=O)CN3CCOCC3)C2c2ccccc2)cc1 (configuration not stated)	.	.	.	.	.	/
COC[C@@H]1CCCN1c1ccc2c(c1)O[C@H]1CCN(C1)S2(=O)=O	.	/	/	/	/	/
CC(C)(C)c1ccc(-c2nnc3n2N=C(c2ccc4ccccc4c2)CS3)cc1	.	/	/	/	/	/
COc1nc(OC)nc(N2CCC(C(=O)N(C)Cc3ccccc3F)CC2)n1	.	/	/	/	/	/
CN(CC(=O)Nc1ccc(F)c(F)c1F)C(=O)CCc1nc2sc3c(c2c(=O)[nH]1)CCCC3	19	.	.	.	.	.
COC(=O)c1sc(NC(=S)NC(=O)c2cc(OC)c(OC)c(OC)c2)nc1C	56.9	.	.	.	.	.
CCNc1nc(CC)nc2c1oc1ccccc12	.	.	.	.	.	/

Compound activity as filed in PubChem BioAssay.
